Compound activity as filed in PubChem BioAssay.
Coupling enz: coupling enzyme interference in Giardia aldolase counter-screen. 0.67% of 290,000 active. activity change, negative = inhibition, % at 58.2 µM, hits read low. coupling enzyme system counterscreen, AmpLite Red fluorescence; in the data active = activity change below about -30%
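Counterscreen of the coupled detection system alone, without aldolase: glyceraldehyde-3-phosphate coupling enzymes plus AmpLite Red readout. Compounds at 57.5 uM final, 10 min RT preincubation, 20 min RT reaction, fluorescence 525/598 nm.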
Tau fibril ThT: blocks human tau fibril formation measured by thioflavin T; 2.1% of 270,000 active; recombinant tau K18 P301L, heparin-induced fibrillization, ThT fluorescence; Potency, µM (highest dose often 57.4 µM), for inactives: at the top dose activity, negative = inhibition, hits mostly inhibitors; P10636; note: potency is the fitted concentration of half-maximal effect; nearly all actives have a fitted effect of over 55% in size
Target sequence (P10636 561-689 P618L limits assumed): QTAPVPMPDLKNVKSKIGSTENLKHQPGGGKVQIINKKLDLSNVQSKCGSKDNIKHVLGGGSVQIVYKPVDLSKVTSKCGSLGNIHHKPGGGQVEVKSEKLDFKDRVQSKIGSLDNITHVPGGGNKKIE
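In this qHTS, human K18 P301L tau is incubated with compound and heparin for 6 hr at 37 C, and Thioflavin T fluorescence then reports fibril load.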
Tau fibril FP: tau fibrillization inhibition (FP) | AID 1468 | P10636 | K18 P301L tau heparin fibrillization, Alexa594 FP, 6 h | Potency, µM (doses to about 57.7 µM), inactives show at the highest dose activity, negative = inhibition, usual class: inhibitors | 0.39% of 280,000 active; note: potency is the fitted concentration of half-maximal effect; nearly all actives have a fitted effect of over 55% in size
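FP of Alexa 594-tau after heparin (20 uM) induction. Substrate: human K18 P301L, 15 uM unlabeled, 0.24 uM labeled. Buffer 100 mM sodium acetate pH 7. 6 hr, 37 C.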
Tau fluor counter: counter-screen for tau fibril formation inhibitors; 0.93% of 280,000 active; tau K18 P301L Alexa594 fluorescence, heparin fibrillization; Potency, µM (titrated, usually from 57.7 µM), for inactives: top-dose activity change, negative = decrease; note: potency is the fitted concentration of half-maximal effect; nearly all actives have a fitted effect of over 55% in size
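Human tau K18 P301L (15 uM unlabeled, 0.24 uM Alexa 594-labeled) in 100 mM sodium acetate pH 7 with 20 uM heparin, 6 hr at 37 C. ThT 30 uM added, 1 hr ambient; Alexa 594 FP and total fluorescence read at 555/632 nm.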
Sfp inh: inhibitors of Bacillus subtilis Sfp phosphopantetheinyl transferase; Potency, µM, for inactives: largest response in the series, negative = inhibition, usual class: inhibitors; Biochemical Sfp PPTase activity, qHTS; Q9F4F7; 3.5% of 310,000 active;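 note: the enzyme is Sfp with the accession as filed and its product quenches rhodamine fluorescence; potency is the fitted concentration of half-maximal effect; 0% = enzyme reaction without inhibitor and -100% = no enzyme wells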
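Compounds were incubated with enzyme (final 15 nM) for 15 min at room temperature before substrate addition started the reaction. Fluorescence at 525 nm excitation, 598 nm emission was recorded immediately and after 30 minutes.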
Numbers without * were called inactive; u = inconclusive; x = no result given; ! = not confirmed by another sample; [ ] = another dose, or the depositor's remark. Most compounds without a hit are left out; they make up all but 5.2% or so of the library. Unless noted, calls come from the whole dose curve; as a rule, active = well fitted curve in the direction sought with a large enough effect; inconclusive = small, poorly fitted or top-dose-only effect, or another doubt; inactive = no such curve, though single readings can be large; an effect the other way counts as inactive or inconclusive. Unless noted, % is set by controls: 0 for no effect and ±100 for the full control effect.

SMILES | Coupling enz | Tau fibril ThT | Tau fibril FP | Tau fluor counter | Sfp inh
CN(C)CC/C=C1\c2ccccc2COc2ccc(CC(=O)O)cc21 | x | x | x | x | 2.4%
Nc1nn(-c2ccccc2)c(N)c1N=Nc1ccc2c(c1)OCO2 | -1.9 | 1.78µM* | 3.2% | u | 14.5%
COc1cc(/C=N/Nc2nc3ccccc3s2)cc([N+](=O)[O-])c1O | -1.3 | 1.78µM* | -9.6% | 14.1µM*[quencher] | u
O=C(O)c1ccccc1NC(=S)NC(=O)c1cccc2ccccc12 | -4.4 | -2.7% | -7.8% | -4.0% | 50.1µM*
Cc1csc2nc(COC(=O)c3ccccc3NC(=O)COc3ccccc3F)cc(=O)n12 | x | 3.1% | -0.6% | -4.0% | x
CCc1nnc(NS(=O)(=O)c2ccc(NC(=O)/C=C/C(=O)O)cc2)s1 | 10.9 | x | x | x | 50.1µM*
O=C(CN1C=NS(=O)(=O)c2ccc(C(F)(F)F)cc21)Nc1cccc(C(F)(F)F)c1 | x | 26.1% | -4.7% | -11.1% | x
O=S(=O)(Nc1ncccn1)c1ccc(NC(=S)Nc2ccc(Cl)cc2)cc1 | 2.1 | 14.6% | -16.2% | -27.8% | 39.8µM*
CCOc1cc(C(=S)N2CCCC2)ccc1OC | -1.9 | x | x | x | 8.9%
C(=N\Nc1nc2ccccc2[nH]1)/c1ccc2c(c1)OCO2 | -1.4 | 7.94µM* | 13.2% | u | -79.8%
CCCCOc1ccc(CNC(=O)c2cnc3sc(N4CCCCCC4)nn3c2=O)cc1 | x | 8.8% | -0.9% | 3.2% | x
Cc1ccc(CNC(=O)C23CN(Cc4ccccc4)CC2C(c2ccc([N+](=O)[O-])cc2)=NO3)cc1 (stereo not drawn) | -1.8 | -13.2% | 12.0% | -27.2% | 39.8µM*
Cc1ccc(NS(=O)(=O)c2cnc(N)nc2)c(C)c1 | x | 0.9% | 2.3% | 1.8% | x
COc1cc(OC)cc(C(=O)N2CCN(Cc3ccccc3[N+](=O)[O-])CC2)c1 | 2.7 | -14.9% | -3.4% | -8.3% | 50.1µM*
CCOC(=O)c1sc(N2C(=O)C(O)=C(C(=O)c3ccc(C)o3)C2c2ccc(OC)c(OC)c2)nc1C (stereo not drawn) | x | x | x | x | 12.0%
CCn1c(C)c(C(C)=O)c(N2CCN(c3ccc(OC)cc3)CC2)nc1=S | -13.5 | 28.2µM* | u | -28.1% | 22.4µM*
S=c1nc[nH]c2c1ncn2C1CCCO1 (stereo not drawn) | -4.6 | -2.1% | -2.6% | -5.3% | 3.98µM*
CCN1/C(=C2\C(=O)N(C)C(=S)N2c2ccccc2)C=Cc2ccccc21 | -3.2 | u | 5.2% | -20.2% | 89.1µM*
COc1cc(/C=C2\C(=O)ON=C2c2ccccc2)cc(Cl)c1O | 0.7 | u | -5.7% | -10.0% | -31.1%
Nc1cc(-c2ccc(Br)cc2)nn1S(=O)(=O)c1cccc2nsnc12 | 0.1 | u | 0.0% | 12.6µM*[quencher] | 8.5%
COc1cccc(CN2CCCN(Cc3ccc(F)cc3)S2(=O)=O)c1 | x | -8.5% | -1.9% | -23.8% | x
Cc1cccc(NC(=O)c2cc3c(=O)n4cccc(C)c4nc3s2)c1C | x | 1.7% | 0.4% | 2.6% | x
Cc1ccc(C(=O)Nc2nc(C)c(C(=O)N(C)C)s2)o1 | 0.3 | x | x | x | 2.4%
Cc1ccc(N=Nc2c(O)n(CN3CCOCC3)c3ccccc23)cc1 | 0.0 | u | -5.5% | -26.7% | 5.7%
Cc1ccc(-n2c3c(cc(-c4nc(-c5ccc(Cl)cc5)cs4)c2=O)C(=O)CC(C)(C)C3)cc1 | x | 4.6% | -11.7% | -2.0% | x
SMILES | Coupling enz | Tau fibril ThT | Tau fibril FP | Tau fluor counter | Sfp inh
CC1(C)CC(=O)C(c2c[nH]c3ccccc23)C(=O)C1 | -0.1 | u | -14.8% | -17.1% | 79.4µM*
CCOc1cc(CNc2ccc(O)cc2)cc(Br)c1OCc1ccccc1F | -55.5* | 25.1µM* | u | 12.6µM*[quencher] | 17.8µM*
Cc1ccc(-n2nc(C(=O)Nc3ccc(F)cc3F)c3c4ccccc4n(C)c3c2=O)cc1 | x | 0.8% | -15.2% | -0.7% | x
O=C(NNC(=S)NC(=O)c1cccnc1)c1ccc(Cl)cc1 | -0.4 | -16.8% | 3.4% | -6.8% | 0.7%
Cc1c(CNCc2ccc(OC(C)C)cc2)c(C(=O)O)c(C)n1Cc1ccc(Cl)cc1 | x | -3.1% | -1.9% | 2.7% | x
O=S(=O)(NCC(c1cccs1)S(=O)(=O)c1ccccc1)c1ccccc1 (stereo not drawn) | x | -0.7% | -0.3% | -6.6% | x
O=C(CSc1ccc(-c2ccco2)nn1)N1CCCCC1 | -46.5* | u | 2.9% | -17.8% | u
O=C(NCCN1CCOCC1)c1ccc(/C=C2\Sc3ccccc3N(Cc3ccccc3F)C2=O)cc1 | 0.2 | x | x | x | -18.6%
NC(N)=NC(=O)Cc1c(Cl)cccc1Cl | -11.1 | -2.9% | u | -6.6% | 89.1µM*!
CNCCCOc1ccc(C(C)(C)c2ccccc2)cc1 | 1.0 | -4.3% | 4.6% | -6.7% | 56.2µM*
COC(=O)CSc1nc(C(C)C)nc2ccccc12 | 3.8 | -11.9% | -8.9% | -2.9% | 15.6%
COc1ccc(N=Cc2nc(-c3ccco3)oc2O)cc1 | 0.5 | 15.8µM* | 7.1% | u | 10.4%
COc1cc(CNCc2ccncc2)cc(Br)c1OCc1ccccc1F | 2.1 | -2.0% | -1.9% | -10.8% | -3.8%
Cc1cc(NS(=O)(=O)c2ccc(Nc3nc(-c4ccc(O)cc4)cs3)cc2)no1 | 9.6 | -2.8% | 9.3% | 1.5% | -29.5%
O=C(Nc1nc2c(s1)CCCC2)c1ccc2ncsc2c1 | -4.2 | 4.2% | 8.7% | 0.2% | 25.1µM*
CC(=O)c1sc(C(=O)O)c(-c2ccco2)c1-c1ccco1 | -5.0 | -9.3% | 6.1% | 0.7% | 17.8µM*
CC(=O)[C@]1(O)Cc2c(O)c3c(c(O)c2[C@@H](O[C@H]2C[C@H](N)[C@H](O)[C@H](C)O2)C1)C(=O)c1c(O)cccc1C3=O | -35.2* | 4.47µM* | 25.1µM* | u | u
CCOC(=O)c1c(-c2ccc(-c3ccccc3)cc2)csc1NC(=O)CNCCN(C)C | 0.2 | x | x | x | 39.8µM*
O=C(CSc1nc2ccccc2s1)Nc1ccc(Cl)c(C(=O)O)c1 | 11.1 | -10.4% | -3.4% | -11.6% | 22.4µM*
Cc1cc(C)c(C)c(N=Nc2nc3ccccc3n2C)c1C | -1.6 | 8.91µM* | -20.1% | u | 56.2µM*
CCN1CCN(CC(=O)c2ccc(C)cc2)CC1 | -1.2 | x | x | x | 79.4µM*
CCOc1ccccc1-n1c(=S)sc2c(=O)n(-c3ccc(C)cc3)c(=S)[nH]c21 | -22.6 | -6.8% | -8.0% | -2.5% | 44.7µM*
Cc1ccc(N2CCN(S(=O)(=O)c3cc(Br)cc4c3N(C(=O)C3CC3)CC4)CC2C)cc1 (stereo not drawn) | x | -12.3% | 5.4% | u | x
Cc1ccc(NC(=O)C2CCCN2S(=O)(=O)c2ccc3nc(-c4ccccc4)[nH]c3c2)cc1F (stereo not drawn) | x | -10.6% | u | 28.2µM*[quencher] | x
COc1cc(/C=C2\SC(=S)N(NC(=O)c3ccccc3OC)C2=O)ccc1O | 1.3 | x | x | x | 174.6%
O=C1OC(Nc2cc(Br)cc3cccnc23)c2ccccc21 (stereo not drawn) | -39.6* | -15.9% | 7.4% | -8.3% | u
CCCC(=O)OCCNc1cc(SCc2ccco2)c2nonc2c1[N+](=O)[O-] | -12.7 | 3.98µM* | u | 4.47µM*[quencher] | 11.2µM*
O=c1[nH]nc(Cc2ccc(-c3ccc(Cl)cc3)o2)c2ccccc12 | -11.6 | -10.9% | -19.1% | -17.5% | 56.2µM*
